# Records with an inconclusive call do not appear. Where a call stands in place of a potency, no number is given. Active and inactive are the calls of the source. Calls follow the shape of the full dose curve.
# Biological target: Atrial natriuretic peptide receptor 2 (Homo sapiens) (UniProt P20594)
# Assay: Natriuretic polypeptide receptor (hNpr2) antagonism - Pilot subtype selectivity assay (AID 1347050)
# Conditions: NPR2-expressing cells, cGMP antagonist-mode read-out; series mostly up to 38.3 µM
# Experimental: F. Fan, B. F. Binkowski, B. L. Butler, P. F. Stecha, M. K. Lewis, K. V. Wood, Novel genetically encoded biosensors using firefly luciferase. ACS Chem Biol 3, 346-351 (2008).
# PROTOCOL TABLE (as described by Inglese J, Shamu CE and Guy RK. 2007)
# SEQUENCE No. (e.g., 1, 2, 3, etc.); […] (e.g., Cells, Incubation, Reagent, etc.); VALUE and DESCRIPTION.
# 1. Cells. Seed 1500 HEK293 cGMP-sensor cells expressing hNpr2 per well in 4uL into Greiner 1536-well white/solid bottom high base, TC plates.
# 2. Incubation. Incubate plated cells at 37C in 5% CO2, 95% RH overnight.
# 3. Reagent. Add 1uL per well GloSensor reagent from Promega (2% final concentration) or CO2 independent media vehicle control to respective columns of Greiner 1536-well plates.
# 4. Incubation. Incubate plated cells at ambient temperature for 2 h., protect from light.
# 5. Compounds. Library compounds and DMSO vehicle control added at 23nL per well, transferred by Pin Tool.
# 6. Incubation. Incubate plated cells for 30 min. at ambient temperature, protect from light.
# 7. Detector. GloSensor baseline pre-read luminescence measured using CCD-based camera (Viewlux).
# 8. Compound. Add 1uL of hNppC peptide to 1 nM final concentration to stimulate hNpr2 or CO2 independent media as vehicle control.
# 9. Incubation. Incubate treated cells at ambient temperature for 20 min., protect from light.
# 10. Detector. GloSensor post-hNppC luminescence measured using CCD-based camera (Viewlux).
# NOTES (numbers refer to Sequence numbers above)
# 1. HEK293 cells expressing hNpr2 and GIP/pGS-40F were grown to 85-95% confluence (48-72 h) in T175 culture flasks (CO2 independent media supplemented with 10% FBS, 1% Pen/Strep antibiotics, and 1 ug/mL puromycin). Trypsinize and harvest cells from T175 culture flasks and filter through 40 um cell strainer. Cells counted with Invitrogen Countess (30,000,000 - 50,000,000 cells/flask). Cells diluted to a final concentration of 375 cells/uL in CO2 independent media and a Millipore multidrop used to dispense 1500 cells per well (4uL/well) into 9 x1536-well Greiner White/Solid bottom, high base tissue-culture treated (TC) plates and one Aurora 1536-well Black/Clear bottom, low base, TC plate (for visual inspection of cell health throughout the duration of the assay).
# 2. Cells incubated for 24 h. at 37C in 95% RH incubator with metal lid having gas-exchange holes.
# 3. Prepare GloSensor Reagent (Promega): Reconstitute GloSensor luciferase substrate by adding 8.2mL Hepes buffer to 250mg substrate, mix well, protect from light and stored at -80C. Prepare a fresh 12% GloSensor solution in CO2 independent supplemented plating media (see above). Mix well and store at ambient temperature, protected from light. 1uL 12% GloSensor Luciferase Reagent added (2% final concentration) to respective columns of 9 x 1536-well Greiner plate with BioRaptr, 1uL CO2 independent plating media added to respective columns as vehicle control with BioRaptr.
# 4. Cells incubated for 2 h. at ambient temperature, protected from light with metal lid having gas-exchange holes.
# 5. 23nL of LOPAC1280 library compounds (7 plates) or DMSO vehicle control transferred to 9 Greiner white/solid bottom high base, TC plates in 7 interplate 1:5 titrations (see Yasgar, A. et al. 2008) with Pintool. Two of the 9 plates are DMSO-only in compound field at beginning and end of compound library-treated plates.
# 6. Cells incubated for 30-50 min. at ambient temperature protected from light with metal lid having gas-exchange holes.
# 7. Read cellular baseline GloSensor luminescence in presence of test library compounds on the ViewLux [Exposure = 10 s.; Gain = High; Speed = Slow; and Binning = 2X.]
# 8. hNppC peptide agonist solution prepared at 1 mM (in H2O) stock concentration. From this a working dilution was prepared at 6 nM in CO2 Independent media. […]
# Potency is read from the fitted curve at half-maximal effect.
# Atrial natriuretic peptide receptor 2 (Homo sapiens), sequence (P20594 whole entry, looked up): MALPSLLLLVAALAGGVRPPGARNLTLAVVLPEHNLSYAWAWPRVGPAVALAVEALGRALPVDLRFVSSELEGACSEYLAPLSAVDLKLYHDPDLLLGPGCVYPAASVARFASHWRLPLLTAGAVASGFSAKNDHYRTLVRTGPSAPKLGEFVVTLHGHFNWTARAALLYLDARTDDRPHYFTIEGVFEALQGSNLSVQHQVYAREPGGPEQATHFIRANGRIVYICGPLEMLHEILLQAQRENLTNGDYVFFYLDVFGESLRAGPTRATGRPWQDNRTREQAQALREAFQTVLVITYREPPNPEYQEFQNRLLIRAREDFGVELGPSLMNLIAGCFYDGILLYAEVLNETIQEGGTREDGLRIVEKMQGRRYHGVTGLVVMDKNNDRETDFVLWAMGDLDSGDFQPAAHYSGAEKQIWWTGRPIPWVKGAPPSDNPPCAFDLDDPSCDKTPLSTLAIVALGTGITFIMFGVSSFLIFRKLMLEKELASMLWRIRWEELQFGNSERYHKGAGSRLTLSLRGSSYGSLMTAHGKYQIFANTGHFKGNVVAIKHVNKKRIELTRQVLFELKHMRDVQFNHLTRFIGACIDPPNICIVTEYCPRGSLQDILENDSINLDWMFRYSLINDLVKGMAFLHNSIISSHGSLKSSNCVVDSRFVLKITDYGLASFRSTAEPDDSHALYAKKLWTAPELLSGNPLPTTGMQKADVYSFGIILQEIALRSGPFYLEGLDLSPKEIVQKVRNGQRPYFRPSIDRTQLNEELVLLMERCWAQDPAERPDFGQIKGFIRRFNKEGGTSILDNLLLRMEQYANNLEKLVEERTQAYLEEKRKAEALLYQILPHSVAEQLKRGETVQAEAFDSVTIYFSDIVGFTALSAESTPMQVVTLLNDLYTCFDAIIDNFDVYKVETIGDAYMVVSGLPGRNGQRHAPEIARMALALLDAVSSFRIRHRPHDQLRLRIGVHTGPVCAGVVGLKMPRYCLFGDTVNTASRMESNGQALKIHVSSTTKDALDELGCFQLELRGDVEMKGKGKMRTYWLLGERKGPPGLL
row,Structure (SMILES),Potency
1,CC(O)(CS(=O)(=O)c1ccc(F)cc1)C(=O)Nc1ccc(C#N)c(C(F)(F)F)c1 (stereo not drawn),inactive
2,CC(=O)[C@H]1CC[C@H]2[C@@H]3CC[C@H]4C[C@](C)(O)CC[C@]4(C)[C@H]3CC[C@]12C,inactive
3,NCC(CC(=O)O)c1ccc(Cl)cc1 (stereo not drawn),inactive
4,O=c1[nH]c2ccccc2n1C1CCN(CCCC(c2ccc(F)cc2)c2ccc(F)cc2)CC1,inactive
5,COc1ccccc1N1CCNCC1,inactive
6,CC(C)=CCOc1c2occc2cc2ccc(=O)oc12,inactive
7,C[C@@H]1O[C@@H](O[C@H]2C[C@@H](O)[C@]3(CO)[C@H]4[C@H](O)C[C@]5(C)[C@@H](C6=CC(=O)OC6)CC[C@]5(O)[C@@H]4CC[C@]3(O)C2)[C@H](O)[C@H](O)[C@H]1O,inactive
8,CCCC(C)(COC(N)=O)COC(=O)NC(C)C (stereo not drawn),inactive
9,NCC1(CC(=O)O)CCCCC1,inactive
10,Fc1ccc(C(OCCN2CCN(CCCc3ccccc3)CC2)c2ccc(F)cc2)cc1,inactive
11,NCC(O)c1ccc(O)cc1 (stereo not drawn),inactive
12,Cc1cccc(C)c1NC1=NCCCS1,inactive
13,CC(CCc1ccccc1)NC(C)C(O)c1ccc(O)cc1 (stereo not drawn),inactive
14,c1ccc(C2CC2)c(OCC2=NCCN2)c1,inactive
15,CC(=O)[C@H]1CC[C@H]2[C@@H]3CC[C@H]4C[C@H](O)CC[C@]4(C)[C@H]3C(=O)C[C@]12C,inactive
16,CC[C@@H](CO)NC(=O)[C@@H]1C=C2c3cccc4[nH]cc(c34)C[C@H]2N(C)C1,inactive
17,C[C@]12CCC(=O)C(O)=C1CC[C@@H]1[C@@H]2CC[C@]2(C)C(=O)CC[C@@H]12,inactive

row,Structure (SMILES),Potency
1,Cc1ncc(CNC(=O)N(CCCl)N=O)c(N)n1,inactive
2,CCC1(C2=NCCN2)Cc2ccccc2O1 (stereo not drawn),inactive
3,NN=C(N)N,inactive
4,CCCN1CCC[C@@H]2Cc3[nH]ncc3C[C@H]21,inactive
5,CC[C@@H](CO)NC(=O)[C@@H]1C=C2c3cccc4c3c(cn4C)C[C@H]2N(C)C1,inactive
6,N#CC(C#N)=Cc1ccc(O)c(O)c1,inactive
7,CNCC(O)c1ccc(O)cc1 (stereo not drawn),inactive
8,Cc1ccc(S(=O)(=O)N[C@@H](CCCCN)C(=O)CCl)cc1,inactive
9,Cc1cccc(C)c1NC(=O)CN1CCCC1=O,inactive
10,c1ccc2c(c1)OCC(C1=NCCN1)O2 (stereo not drawn),inactive
11,COC[C@H]1OC(=O)c2coc3c2[C@@]1(C)C1=C(C3=O)C2CCC(=O)[C@@]2(C)C[C@H]1OC(C)=O (stereo partly drawn),inactive
12,C=C(C)[C@H]1Cc2c(ccc3c2O[C@@H]2COc4cc(OC)c(OC)cc4[C@@H]2C3=O)O1,82.6 nM (active)
13,CCCN1CCC[C@@H]2Cc3nc(N)ncc3C[C@H]21,inactive
14,O=C1NCN(c2ccccc2)C12CCN(CC1COc3ccccc3O1)CC2 (stereo not drawn),inactive
15,Nc1ccncc1,inactive
16,CN1C[C@H](CNC(=O)OCc2ccccc2)C[C@@H]2c3cccc4c3c(cn4C)C[C@H]21,inactive
